Measurements as given in PubChem BioAssay AID1851 (National Center for Advancing Translational Sciences (NCATS), 2009).
Hit rate of the full screen: of about 16,000 compounds, about 5,800 (36%) were called active. Inconclusive results (about 23%) are left out. Some of the results follow. Unmarked numbers belong to inactive results. The call rests on the fitted dose curve; in most records, active means well fitted curve in the direction sought with a large enough effect; inconclusive means small, poorly fitted or top-dose-only effect, or effect the other way; inactive means no such curve, though single readings can be large or run the other way.
On the % scale 0 is the no-effect control and ±100 the full control effect.

The compounds below were run against Cytochrome P450 2C19 (Homo sapiens) (UniProt P33261) (assay: Cytochrome panel assay with activity outcomes). Settings: recombinant CYP, pro-luciferin dealkylation, luminescence, p450-cyp2c19; series mostly up to 57.1 µM; activity, negative = inhibition: at the top concentration.
Sequence of Cytochrome P450 2C19 (Homo sapiens) (P33261 whole entry, looked up): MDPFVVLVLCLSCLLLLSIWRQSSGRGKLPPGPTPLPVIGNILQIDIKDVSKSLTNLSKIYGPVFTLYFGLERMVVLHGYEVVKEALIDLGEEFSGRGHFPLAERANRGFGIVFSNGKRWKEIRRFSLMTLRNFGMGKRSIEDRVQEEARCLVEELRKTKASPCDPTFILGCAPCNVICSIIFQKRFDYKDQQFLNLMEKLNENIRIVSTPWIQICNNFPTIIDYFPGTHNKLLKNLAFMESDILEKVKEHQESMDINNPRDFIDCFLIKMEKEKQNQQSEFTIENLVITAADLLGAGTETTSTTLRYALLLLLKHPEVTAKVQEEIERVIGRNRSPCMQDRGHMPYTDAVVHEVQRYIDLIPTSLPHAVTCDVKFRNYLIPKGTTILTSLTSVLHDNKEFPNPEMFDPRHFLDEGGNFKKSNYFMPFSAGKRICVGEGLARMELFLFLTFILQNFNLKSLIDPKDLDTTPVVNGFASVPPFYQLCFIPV
In the case of `N#CC1=C(N)OC2=C(CC/C2=C\c2ccccc2)C1c1ccccc1` (stereo unspecified), the AC50 is reported as 1.58 µM (active). In the case of `COc1ccc(CNC(=O)CN(CC2CCCO2)C(=O)CNS(=O)(=O)c2ccccc2)cc1` (stereo unspecified), the AC50 is reported as 14.1 µM (active). In the case of `COc1ccccc1OCCCOc1ccc([N+](=O)[O-])cc1Cl`, the AC50 is reported as 0.316 µM (active). With `CCCc1c(-c2ccc(O)cc2)nn(-c2ccc(O)cc2)c1-c1ccc(O)cc1` the “activity, negative = inhibition” value was 38.6%. In the case of `Cc1ccc(NC(=O)N/C=C/c2ccc(Cl)cc2)cc1`, the “activity, negative = inhibition” value is reported as -10%. With `O=C1C(=O)N(Cc2ccc(Cl)c(Cl)c2)c2ccccc21` the “activity, negative = inhibition” value was -16.7%. In the case of `CCCNC(=O)NS(=O)(=O)c1ccc(Cl)cc1`, the “activity, negative = inhibition” value is reported as -5.17% [at 25.6 µM]. With `O=C(CCc1ccccc1)NNC(=O)c1ccco1` the “activity, negative = inhibition” value was -17.8%. `Cc1ccc(C(=O)O/N=C\c2ccc(N3CCCCC3)c([N+](=O)[O-])c2)cc1` was tested, and the AC50 was 1.58 µM (active). For `COCCN1CN=C(Nc2nc3ccccc3s2)NC1`, the AC50 was 14.1 µM (active). `COc1cc(CN2CCCCC2)cc2cc(C(=O)O)c(=O)oc12` was tested, and the “activity, negative = inhibition” value was 21% [at 11.4 µM]. For `CCOC(=O)COc1c(OC)cc(Cl)cc1C1Nc2ccccc2C(=O)N1c1cccc(C)c1` (stereo unspecified), the AC50 was 1.41 µM (active). With `CC(C)NCCCOc1ccc(Cl)cc1Br` the AC50 was 8.91 µM (active). In the case of `COc1ccc(Nc2ncc3nc(-c4cccs4)c(=O)n(Cc4cccc(OC)c4)c3n2)cc1`, the “activity, negative = inhibition” value is reported as -33%. `Cc1ccc(S(=O)(=O)NC(=O)Nc2ncn[nH]2)cc1` gave an activity, negative = inhibition of 37.1% [at 11.4 µM]. For `COc1cccc(/C(O)=C2/C(=O)C(=O)N(CCCN3CCOCC3)C2c2ccncc2)c1` (stereo unspecified), the AC50 was “inactive”. With `Cn1c(=O)[nH]c(=O)c2c1nc(CN(Cc1ccccc1)Cc1ccccc1)n2CCN1CCOCC1` the AC50 was 14.1 µM (active). With `O=c1c2ccccc2nc2n1CCc1c-2[nH]c2ccccc12` the “activity, negative = inhibition” value was -20.2%. `CCC(C)NC(=O)C1CCN(C(=O)c2ccccc2)CC1` (stereo unspecified) was tested, and the “activity, negative = inhibition” value was -14.8%. With `O=C(Nc1ccccc1)N1CCC2(CC1)CCN(C(=O)c1cnccn1)CC2` the “activity, negative = inhibition” value was -4.33%. `Cc1cc(C)c(NC(=O)C2CCCN2C)c(C)c1` (stereo unspecified) was tested, and the “activity, negative = inhibition” value was -28.8%. With `CN(C)C(=O)c1ccc(-c2nccc(NCc3cccnc3)n2)cc1` the “activity, negative = inhibition” value was -1.41%. For `COc1ccccc1NC(=O)CN1CCN(c2ccccc2F)CC1`, the AC50 was 2.51 µM (active). In the case of `COc1cccc(-c2nccc(-n3ccnc3)n2)c1`, the AC50 is reported as 2.51 µM (active). `Cn1c(=O)c(-c2cc(F)cc(F)c2)nc2cnc(N3CCOCC3)nc21` was tested, and the “activity, negative = inhibition” value was -14.8%. `COc1ccc(CC(=O)N2CCN(c3ccc(C4=NNC(=O)CC4C)cc3)CC2)cc1` (stereo unspecified) was tested, and the “activity, negative = inhibition” value was -18.7%. In the case of `COc1ccc(-c2ccc(C(=S)N3CCN(C(C)=O)CC3)o2)cc1`, the AC50 is reported as 15.8 µM (active). In the case of `O=C(N/N=C/c1cc([N+](=O)[O-])ccc1N1CCNCC1)c1ccc([N+](=O)[O-])cc1`, the “activity, negative = inhibition” value is reported as -15.8%. For `O=C1c2ccccc2NC(c2ccc(Cl)cc2Cl)N1O` (stereo unspecified), the AC50 was 5.62 µM (active). In the case of `COc1ccc2[nH]cc(CCNc3ccnc(-c4ccccc4C(F)(F)F)n3)c2c1`, the AC50 is reported as 25.1 µM (active). With `COc1cccc(-c2cncnc2NCCN2CCOCC2)c1` the AC50 was “inactive”. For `COc1ccc(-c2csc(-n3ncc(-c4cccs4)c3N)n2)cc1`, the “activity, negative = inhibition” value was -7.82%. With `Cn1c(C(=O)N2COCC2(C)C)cc2c(=O)n3ccccc3nc21` the “activity, negative = inhibition” value was -15.8%. `CCCCCCc1nc2ccccc2c(=O)n1NC(=O)c1c(O)c2c(n(CC(C)C)c1=O)CCCC2` was tested, and the AC50 was 5.62 µM (active). In the case of `CC(C)(C)NCC[C@@H](O)c1cc(C(F)(F)F)nc2c(C(F)(F)F)cccc12`, the activity, negative = inhibition is reported as -11% [at 11.4 µM]. `COc1ccc(CCNC(=O)CCN2C(=O)C(C)Oc3ccc(C)cc32)cc1OC` (stereo unspecified) was tested, and the AC50 was 20 µM (active). `CCCCOC(=O)c1ccc(NC(=S)NC(=O)c2c(Cl)cnn2C)cc1` was tested, and the AC50 was 15.8 µM (active). For `COc1ccccc1NS(=O)(=O)c1cccc(C(=O)OCC(=O)Nc2cc(C)on2)c1`, the AC50 was 7.94 µM (active). With `Cc1[nH]nc(-c2ccc(OCc3cnn(-c4ccccc4)c3)cc2O)c1Oc1ccccc1F` the AC50 was 1.78 µM (active). With `Cc1nc2cnc(Oc3ccccc3)nc2n(-c2ccccc2)c1=O` the “activity, negative = inhibition” value was -27.5%. With `CCCn1c(-c2ccccc2)nc2c(=O)n(C)c(=O)[nH]c21` the “activity, negative = inhibition” value was -28.4%. `COC(=O)C(NC(=O)c1ccc(Cl)cc1)(Nc1nc(C)cs1)C(F)(F)F` (stereo unspecified) was tested, and the AC50 was 5.01 µM (active). With `COc1ccc2c(c1)C(=O)N(c1ccccc1)C(=O)C2` the AC50 was 11.2 µM (active). In the case of `CCCC1(C(=O)OC)C=C2C(=C(C)C(=O)C2C)CN1` (stereo unspecified), the “activity, negative = inhibition” value is reported as -44.1%. Work on `NC1=N[C@H](c2ccc(Cl)cc2)N(c2ccc(S(=O)(=O)Nc3ncccn3)cc2)C(N)=N1` yielded an activity, negative = inhibition of 8.72% [at 11.4 µM]. In the case of `CC(=O)NCCNc1ncnc2ccc(-c3ccc(C(=O)N(C)C)cc3)cc12`, the “activity, negative = inhibition” value is reported as -6.63%. With `CCn1c(-c2ccccc2Cl)nn(CC(=O)Nc2cc(Cl)ccc2Cl)c1=S` the AC50 was 1.78 µM (active). For `C=CCNc1sc(C(=O)c2ccc(C)cc2)c(N)c1C#N`, the AC50 was 7.08 µM (active). With `COc1ccc2oc(=O)c(C(=O)Oc3ccc(NC(C)=O)cc3)cc2c1` the AC50 was 15.8 µM (active). In the case of `CCNc1ncc2ncc(=O)n(C[C@H]3CCCO3)c2n1`, the “activity, negative = inhibition” value is reported as 13.9%. With `Cc1ccc(-n2nnnc2C(=Cc2ccc(N(C)C)cc2)c2nnnn2-c2ccc(C)cc2)cc1` the AC50 was 1.26 µM (active).
